KB-V1 MDR tox – KB-V1 MDR subline cytotoxicity | KB-V1 MDR cells viability, CellTiter-Glo, 72 h | Potency, µM (highest dose often 46.1 µM), hits mostly cytotoxic | actives 3.4% (n = 400,000); further: on the % scale 0 is the no-effect control and ±100 the full control effect; nearly all actives have a fitted effect of over 60% in size
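Potencies derive from concentration-effect curves fitted to normalized luminescence (CellTiter-Glo) of KB-V1 cells treated for 72 h at 37 degrees C in phenol-red-free DMEM containing 10% FBS.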
MCF10A rereplic – induces DNA re-replication in MCF 10a normal breast cells; AID 624296; actives 2.9% (n = 350,000); Potency, µM (doses to about 46.1 µM), without a hit: at the top dose activity, positive = re-replication, usual class: activators; MCF 10A DNA re-replication, Hoechst nuclear intensity, 48 h; further: % of control where 0% means no effect; nearly all actives have a fitted effect of over 50% in size
VP16 counter – Gal4-VP16 reporter inhibition counter-screen. Potency, µM (doses to about 53.6 µM), for inactives: at the top dose activity, negative = inhibition, actives largely listed as inhibitors. actives 3.5% (n = 310,000). AID 2546. Drosophila S2 Gal4-VP16 UAS-luciferase, luminescence, 20 h;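 further: Gal4-VP16 expression switched on by copper sulfate through the metallothionein promoter; on the % scale 0 is the no-effect control and ±100 the full control effect; nearly all actives have a fitted effect of over 50% in size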
SW480 rereplic – DNA re-replication induction in SW480 cells. actives 1.8% (n = 340,000). SW480 DNA re-replication, Hoechst DNA content imaging, 48 h. Potency, µM (series often up to 46.1 µM), for inactives: at the top dose re-replication activation, hits mostly activators; further: % of control where 0% means no effect; nearly all actives have a fitted effect of over 55% in size
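Image-based read-out: total Hoechst fluorescence of nuclei (405 nm excitation, 500-530 nm emission), with hits raising the fraction of high-intensity nuclei. SW480 colon cells incubated 48 hr with compounds at 37 C.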
KB-3-1 tox – KB-3-1 parental cell cytotoxicity. KB-3-1 viability, CellTiter-Glo ATP luminescence, 72 h. Potency, µM (series often up to 46.1 µM), usual class: cytotoxic. actives 1.4% (n = 400,000). AID 1347075; further: on the % scale 0 is the no-effect control and ±100 the full control effect; nearly all actives have a fitted effect of over 60% in size
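Luminescent ATP read-out (CellTiter-Glo) measures survival of drug-naive KB-3-1 cells after 72 h compound exposure at 37 °C. Titration series was screened from lowest to highest concentration, with DMSO vehicle plates as background controls.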
RORg inh – inhibitors of mouse ROR gamma transcriptional activity; actives 5.4% (n = 310,000); P51450; Potency, µM (titrated, usually from 53.6 µM), for the others: at the highest dose activity change, negative = inhibition, hits mostly inhibitors; Drosophila S2 Gal4-RORgamma UAS-luciferase reporter, 20 h; further: on the % scale 0 is the no-effect control and ±100 the full control effect; nearly all actives have a fitted effect of over 60% in size
Target sequence (P51450 whole entry, looked up, the tested form may be a part): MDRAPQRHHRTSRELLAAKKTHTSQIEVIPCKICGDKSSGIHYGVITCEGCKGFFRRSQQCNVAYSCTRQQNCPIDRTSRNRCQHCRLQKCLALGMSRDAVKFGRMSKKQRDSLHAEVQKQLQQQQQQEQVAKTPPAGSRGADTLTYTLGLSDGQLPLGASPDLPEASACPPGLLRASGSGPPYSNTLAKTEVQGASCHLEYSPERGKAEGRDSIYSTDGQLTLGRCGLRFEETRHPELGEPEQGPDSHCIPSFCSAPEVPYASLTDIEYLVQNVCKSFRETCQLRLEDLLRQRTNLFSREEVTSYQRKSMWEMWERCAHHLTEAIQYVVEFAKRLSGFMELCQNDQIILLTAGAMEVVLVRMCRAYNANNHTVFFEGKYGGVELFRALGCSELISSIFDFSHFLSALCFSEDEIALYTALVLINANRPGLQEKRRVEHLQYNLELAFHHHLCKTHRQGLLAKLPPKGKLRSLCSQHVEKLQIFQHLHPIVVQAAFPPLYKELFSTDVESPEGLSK
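Luciferase reporter read in Schneider cells carrying Gal4-RORγ (mouse) and UAS-Photinus luciferase; cells given compound 1 h before 700 uM copper sulfate induction, then incubated 20 h at ambient temperature.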
* = called active by the depositor; i = inactive; u = inconclusive; x = not tested or not shown; [ ] = another dose, or the depositor's remark. Rows were chosen to be rich in hits. Some 10% of all compounds tested hit in one or more screens of this group. The call rests on the fitted dose curve; in most records, active means well fitted curve in the direction sought with a large enough effect; inconclusive means small, poorly fitted or top-dose-only effect, or another doubt; inactive means no such curve, though single readings can be large; an effect the other way counts as inactive or inconclusive. Potency means the concentration at half of the fitted maximal effect.

SMILES	KB-V1 MDR tox	MCF10A rereplic	VP16 counter	SW480 rereplic	KB-3-1 tox	RORg inh
COc1ccccc1NC(=O)c1cc2c([nH]c1=O)CC(C)(C)CC2=O	i	x	x	x	i	x
COc1ccc(CNC(=O)C2CCCN(C(=O)c3cnn(-c4ccc(F)cc4)c3-n3cccc3)C2)cc1 (configuration not stated)	13µM*	x	x	x	u	x
CCc1ccc(NC(=O)N2CCN(Cc3nc4ccc(C)cc4o3)CC2)cc1	i	x	x	x	i	x
COc1cccc(OCCSc2nnc3sc4ccccc4n23)c1	i	-2%	x	-7%	i	-22%[0.365 µM]
O=C(CNC(=S)N(Cc1ccc(F)cc1)C1CCCCC1)NCC1CCCO1 (configuration not stated)	i	-5%	9%	-4%	i	-16%
CNC(=S)N/N=C/c1ccc(-c2cc([N+](=O)[O-])ccc2Cl)o1	i	4%	u	-5%	7.3µM*	u
CCOc1ccccc1OCC(=O)Nc1ccc2[nH]c(=O)[nH]c2c1	16µM*	1%	x	3%	8.2µM*	x
Cc1ccc(C(=O)NCCc2cccs2)cc1	i	-2%	5.6µM*	-3%	i	u
CC1(C)CC(CCC(=O)NC(=S)Nc2ccccc2Cl)C(=O)O1 (configuration not stated)	i	-1%	u	-151%	i	18µM*
O=c1[nH]c(/C=C/c2ccc(Br)cc2)nc2ccccc12	i	u	0%	-6%	i	-19%
CC(C)[C@H](/C=C/C[Si](C)(C)C)[C@H](C)C(O)/C=C/CCCOC(=O)C(C)(C)C (some centres not stated)	x	x	1%	x	x	-14%
CCCCNc1nc(C)nc2c1nc(-c1ccccc1)n2CC(C)(C)CN(C)C	x	x	0%	x	x	-39%
Cc1ccc(OCC(=O)c2ccc(Cl)s2)c([N+](=O)[O-])n1	i	u	20µM*	u	i	u
CC(=O)N1N=C(c2ccccc2)CC1c1ccccc1 (configuration not stated)	i	12%	0%	16%	i	-20%
O=c1c(Br)c(N2CCCC2)cnn1-c1ccccc1	u	-1%	-19%	0%	i	-11%
COc1cc([N+](=O)[O-])cc(/C=N/NC(=O)c2ccc(C)nc2)c1O	u	15µM*	0.63µM*	x	u	0.89µM*
Cc1ccc(-c2nc3ccc(Cl)cn3c2Cc2cccc(Cl)c2)cc1	i	x	x	x	i	x
CCCCC(=O)OCC(=O)[C@]1(O)Cc2c(O)c3c(c(O)c2[C@H](OC2CC(NC(=O)C(F)(F)F)C(O)C(C)O2)C1)C(=O)c1c(OC)cccc1C3=O (some centres not stated)	x	-5%	-13%	-15%	x	-30%[10 µM]
COc1ccc(CNC(=O)c2cc3cccc4c3n2CC(C)S4)cc1 (configuration not stated)	i	x	x	x	i	x
CCOc1ccc(/C=C/[N+](=O)[O-])c2ccccc12	18µM*	2.3µM*	u	6.5µM*	u	u
O=c1cc(COc2ccccc2Cl)nc2scc(-c3ccccc3)n12	i	x	x	x	i	x
C=CCc1cccc2cc(C(=O)NCc3ccc(C(=O)OCC)o3)c(=O)oc12	i	5%	2%	-6%	i	0%
COc1cccc(CNC(=O)c2c3c(nc4ccccc24)C(=O)N(C2CCCCC2)C3)c1	i	x	x	x	i	x
Cc1ccc2c(c1)C(=O)C(=O)N2c1ccc(Cl)cc1	i	1%	x	10%	i	x
O=C1C=C[C@@H](O)[C@H]2[C@@H]3C(=O)N(Cc4ccc5c(c4)OCO5)C(=O)[C@@H]3CC[C@H]12	x	x	8%[10 µM]	x	x	0%[10 µM]
SMILES	KB-V1 MDR tox	MCF10A rereplic	VP16 counter	SW480 rereplic	KB-3-1 tox	RORg inh
Cc1cccc(-c2cc3nc4c(c(NCc5ccco5)n3n2)CCCC4)c1	u	16µM*	-13%	u	i	u
COc1ccccc1[C@H]1C(c2ccccc2)=NN(c2ccccc2)[C@@H]1CO	i	1.8µM*	u	13µM*	i	44%
Cc1ccsc1C(=O)N1CCCC(C)(C(=O)O)C1 (configuration not stated)	i	x	x	x	i	x
COc1ccc(N2CCN(C(CNC(=O)C(=O)NCCCN(C)C)c3cccnc3)CC2)cc1 (configuration not stated)	i	x	x	x	i	x
Cc1ccc(-n2c(C)cc(C(=O)COc3c(CO)cc(F)cc3CO)c2C)cc1C	7.3µM*	u	u	5%	i	u
O=c1cc(CN2CCN(c3ccccc3)CC2)c2ccccc2o1	i	x	x	x	i	x
COCCn1c(C)cc(/C=C(\C#N)C(=O)OCC(=O)Nc2ccc(S(N)(=O)=O)cc2)c1C	i	16µM*	x	-33%	i	x
COc1cccc(CNC(=O)c2cc3c(c(-c4cccc(-c5cccc(C#N)c5)c4)n2)[C@H](CCO)N(S(=O)C(C)(C)C)C3)c1 (some centres not stated)	i	x	x	x	i	x
CCOC(=O)/C=C/C(=O)Nc1nccs1	i	18µM*	u	u	i	u
Cc1ccc(Nc2nc(N/N=C/c3c[nH]c4ccccc34)nc(N3CCOCC3)n2)cc1	u	u	u	13µM*	i	11µM*
CCc1ccc(C(O)c2ncc(-c3ccc(C)cc3)[nH]2)cc1 (configuration not stated)	u	x	x	x	i	x
Cc1ccn2c(NC(=O)c3ccccc3)c(-c3cccs3)nc2c1	i	-2%	7%	2%	i	-1%
CN(C)c1oc(-c2ccc(OCc3ccccc3)cc2)nc1C#N	21µM*	u	22%	-97%	i	u
c1ccc(Oc2nc(-c3ccccn3)nc3ccccc23)cc1	i	u	3.2µM*	21µM*	u	0.63µM*
Cc1ccc2[nH]c(C(=O)NN=C3CCCCC3)c(-c3ccccc3)c2c1	u	16µM*	10µM*	u	i	5µM*

Bioassay records from PubChem BioAssay.
